Assay outcomes from PubChem.
Nrf2 activator: qHTS of Nrf2 Activators; actives 0.31% (n = 410,000); Potency, µM (doses to about 46.1 µM), for inactives: top-dose activation, actives largely listed as activators; AREc32 ARE-luciferase reporter (MCF7-derived line), luminescence, 24 h; AID 624171, 2012; also: potency is read from the fitted curve at half-maximal effect; % of control where 0% means no effect; nearly all actives have a fitted effect of over 65% in size
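Cells of the AREc32 ARE-luciferase line are plated in OPTI-MEM containing 5% FBS and left overnight at 37 deg C. Compounds are pinned in, incubation continues 24 hr, and firefly luciferase signal is then measured.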
BRCA1 expr up: qHTS Assay to Identify Small Molecule Activators of BRCA1 Expression | MCF7-BRCA1-FFLuc reporter, luminescence, 48 h; response scale: scaled: vehicle 0%, 10 µM genistein 100% | Potency, µM (top dose mostly 46.1 µM), inactives show at the top dose activation, most hits filed as activators | actives 1.1% (n = 380,000) | AID 624202, 2012; also: potency is read from the fitted curve at half-maximal effect; nearly all actives have a fitted effect of over 80% in size
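First, MCF7-BRCA1-FFLuc cells (2000/well) attach for 2 h; next, compounds are pin-added and incubated 48 h at 37 °C; finally, luciferase reagent is added and luminescence read after 15 min.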
IL2 activator: qHTS of IL-2 Activators. actives 0.065% (n = 360,000). activation, % (series mostly up to about 46 µM). IL-2 activation reporter assay, cell-based qHTS; stimulated with anti-CD3/CD4/CD28 beads; in transgenic mouse T cells; in the data active = activation above about 50%; inconclusive = mostly about 30% to 49%; also: 0% is about no effect
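First, unstimulated transgenic mouse T cells were exposed to compound for 60 min. Next, anti-CD3/anti-CD4-coated beads with anti-CD28 were added. Finally, after 18 h at 37 degrees C, EGFP and DsRed were imaged.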
ELG1 repair inh: qHTS screen for small molecules that inhibit ELG1-dependent DNA repair in human embryonic kidney (HEK293T) cells expressing luciferase-tagged ELG1; HEK293T ELG1-luciferase reporter, luminescence, 16 h; DNA damage induced by 5-fluorouridine; Potency, µM (series often up to 46.1 µM), inactives show at the highest dose activity change, negative = inhibition, hits mostly inhibitors; actives 2.3% (n = 330,000); AID 504467, 2011; also: potency is read from the fitted curve at half-maximal effect; % is scaled to controls: 0 for no effect and ±100 for the full control effect; nearly all actives have a fitted effect of over 55% in size
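Quantitative HTS, concentration-response format. 2,000 cells/well co-treated with 5-fluorouridine and compound, 16 hr in 5% CO2 at 37 °C; ONE-Glo luminescence read after 30 min.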
ELG1 FLuc counter: qHTS screen for small molecules that inhibit ELG1-dependent DNA repair: Hit Confirmation in Cell-Based Luciferin Assay. shares compounds with ELG1 repair inh. Potency, µM (series often up to 46.1 µM), without a hit: at the highest dose activity change, negative = inhibition, most hits filed as inhibitors. AID 624247, 2012. actives 3% (n = 350). cell-free firefly luciferase luminescence counter-screen, ViewLux; also: potency is read from the fitted curve at half-maximal effect; % is scaled to controls: 0 for no effect and ±100 for the full control effect
ELG1 Luc conf: HTS assay for small molecules that inhibit ELG1-dependent DNA repair in human embryonic kidney (HEK293T) cells expressing luciferase-tagged ELG1: Hit Confirmation; shares compounds with ELG1 repair inh; HEK293T ELG1-luciferase levels, luminescence; cells co-treated with 5-fluorouridine; Potency, µM (series often up to 46.1 µM), inactives show at the highest dose activity change, negative = inhibition, actives largely listed as inhibitors; actives 68% (n = 670); also: potency is read from the fitted curve at half-maximal effect; % is scaled to controls: 0 for no effect and ±100 for the full control effect; nearly all actives have a fitted effect of over 55% in size
ELG1-Luc MMS: MMS-stimulated human ELG1 repair inhibition, confirmed; Potency, µM (doses to about 46.1 µM), inactives show top-dose activity change, negative = inhibition, usual class: inhibitors; shares compounds with ELG1 repair inh; actives 53% (n = 670); HEK293T luciferase-tagged ELG1 level, MMS stimulated; AID 624249; also: potency is read from the fitted curve at half-maximal effect; % is scaled to controls: 0 for no effect and ±100 for the full control effect; nearly all actives have a fitted effect of over 60% in size
ELG1 5FU viab: qHTS screen for small molecules that inhibit ELG1-dependent DNA repair: Hit Confirmation with 5FU Viability. shares compounds with ELG1 repair inh. Potency, µM (highest dose often 46.1 µM), without a hit: at the top dose activity change, negative = viability loss, usual class: cytotoxic. AID 624250, 2012. cell viability with 5-FU, ELG1-dependent repair. 670 tested, under 10 active;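 also: ELG1-luc HEK293T cells cotreated with 5-fluorouridine at 10 µM final; potency is read from the fitted curve at half-maximal effect; viability measured 16 h after compound addition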
ELG1 MMS cell: qHTS screen for small molecules that inhibit ELG1-dependent DNA repair: Hit Confirmation with MMS Viability; Cell viability with MMS, ELG1-dependent DNA repair; actives 33% (n = 670); shares compounds with ELG1 repair inh; AID 624251, 2012; Potency, µM (series often up to 46.1 µM), for inactives: at the highest dose activity change, negative = viability loss, actives largely listed as cytotoxic;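 also: ELG1-luc HEK293T cells co-treated with 10 µM MMS; potency is read from the fitted curve at half-maximal effect; viability read 16 h after compound addition; % is scaled to controls: 0 for no effect and ±100 for the full control effect; nearly all actives have a fitted effect of over 60% in size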
ELG1 unstim viab: qHTS screen for small molecules that inhibit ELG1-dependent DNA repair: Hit Confirmation with Unstimulated Viability Assay. cell viability counter-screen, unstimulated, luminescence. AID 624252, 2012. shares compounds with ELG1 repair inh. actives 8% (n = 900). Potency, µM (doses to about 45.9 µM), inactives show at the highest dose activity change, negative = loss of viability, hits mostly cytotoxic;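 also: potency is read from the fitted curve at half-maximal effect; compound exposure lasted 16 hours before reading; % is scaled to controls: 0 for no effect and ±100 for the full control effect; nearly all actives have a fitted effect of over 55% in size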
FLuc biochem: qHTS screen for small molecules that inhibit ELG1-dependent DNA repair: Hit Confirmation in Biochemical Luciferin Assay. Potency, µM (titrated, usually from 57.5 µM), for the others: at the top dose activity, negative = inhibition, usual class: inhibitors. AID 624253, 2012. shares compounds with ELG1 repair inh. actives 10% (n = 350). purified firefly luciferase, luminescence counter-screen; also: potency is read from the fitted curve at half-maximal effect; % is scaled to controls: 0 for no effect and ±100 for the full control effect
* hit, by the source's call. Rows were chosen to be rich in hits. Some 3.1% of all compounds tested hit in one or more screens of this group. Unless noted, calls follow the shape of the dose curve; as a rule, active = well fitted curve in the direction sought with a large enough effect; inconclusive = small, poorly fitted or top-dose-only effect, or another doubt; inactive = no such curve, though single readings can be large; an effect the other way counts as inactive or inconclusive.

For Cc1nc(C)c(C(=O)OCC(=O)Nc2ccc(C)c(C)c2)s1 the results were Nrf2 activator -1%, BRCA1 expr up 7% and IL2 activator -4.
For Cc1nc(N)sc1C(=O)Nc1ccccc1 the results were Nrf2 activator 8%, BRCA1 expr up 34%, IL2 activator 0 and ELG1 repair inh inconclusive.
Screening O=C(Nc1ccccc1F)c1ccn[nH]1 returned Nrf2 activator 3%, BRCA1 expr up 13%, IL2 activator 0 and ELG1 repair inh inconclusive.
O=[N+]([O-])c1cc(S(=O)(=O)Nc2ccc(Cl)cc2)ccc1N/N=C/c1ccncc1 was read as Nrf2 activator 0%, BRCA1 expr up -37%, IL2 activator -1 and ELG1 repair inh 11%.
Screening CCN(CC)C(=O)c1sc2nc(N3CCOCC3)c3c(c2c1N)CCCC3 returned Nrf2 activator 0%, BRCA1 expr up -43%, IL2 activator 1, ELG1 repair inh 6.5µM*, ELG1 FLuc counter 69%, ELG1 Luc conf 11µM*, ELG1-Luc MMS -14%, ELG1 5FU viab inconclusive, ELG1 MMS cell -8%, ELG1 unstim viab -23% and FLuc biochem -9%.
COc1cc2nc(CN(CCC(C)C)Cc3nc4cc(OC)c(OC)cc4c(=O)[nH]3)[nH]c(=O)c2cc1OC was read as Nrf2 activator 0%, BRCA1 expr up -47%, IL2 activator 0, ELG1 repair inh 1.5µM*, ELG1 Luc conf 2.8µM*, ELG1-Luc MMS inconclusive, ELG1 5FU viab inconclusive, ELG1 MMS cell 7% and ELG1 unstim viab -17%.
`CCOc1ccc(NC(=O)CSc2ncc3c(n2)-c2ccccc2N(Cc2ccccc2C)S3(=O)=O)cc1` gave Nrf2 activator 0%.
Screening O=C(NNc1ccnc2cc(Cl)ccc12)C1CCCCC1 returned Nrf2 activator 1%, BRCA1 expr up -48%, IL2 activator 5, ELG1 repair inh 0.52µM*, ELG1 FLuc counter -17%, ELG1 Luc conf -9%, ELG1-Luc MMS 0.89µM*, ELG1 5FU viab -5%, ELG1 MMS cell 0.71µM*, ELG1 unstim viab inconclusive and FLuc biochem -8%.
Cc1ccc(C(=O)c2cn(Cc3c(F)cccc3Cl)c3nc(C)ccc3c2=O)cc1 was read as Nrf2 activator 0% and BRCA1 expr up 13%.
For O=C(N/N=C/c1ccccc1[N+](=O)[O-])c1cccs1 the results were Nrf2 activator 15%, BRCA1 expr up inconclusive, IL2 activator -1 and ELG1 repair inh inconclusive.
`O=S(=O)(c1cc(F)ccc1F)N1CCN(c2ncnc3ccccc23)CC1` gave Nrf2 activator 0%, BRCA1 expr up -54%, IL2 activator -1, ELG1 repair inh 4.6µM*, ELG1 Luc conf 6.3µM*, ELG1-Luc MMS 2.2µM*, ELG1 5FU viab -14%, ELG1 MMS cell 2.5µM* and ELG1 unstim viab inconclusive.
`Cc1oc2c(C)c3oc(=O)c(CCC(=O)N4CCCCC4)c(C)c3cc2c1C` gave Nrf2 activator 1%.
`CN(C)c1ccc(C(CNS(=O)(=O)c2ccc(Br)cc2)N2CCCC2)cc1` (centres undefined) gave Nrf2 activator -1%.
Cc1cccc(Cn2c(CN3CCC(C(=O)NCCc4ccccc4)CC3)cc3ccccc32)c1 was read as Nrf2 activator 9%.
For COc1ccc(NC(=O)c2nc3nc(C)cc(C(F)F)n3n2)c(C)c1 the results were Nrf2 activator 0% and BRCA1 expr up 25%.
O=C(CSc1nnc(-c2ccc(O)cc2)o1)Nc1ccccc1Br was read as Nrf2 activator 2%, BRCA1 expr up inconclusive, IL2 activator 0, ELG1 repair inh inconclusive and ELG1 unstim viab -2%.
Screening O=C(Nc1ccc(N2CCN(C(=O)c3ccco3)CC2)c(Cl)c1)c1cccs1 returned Nrf2 activator 4%, BRCA1 expr up -33%, IL2 activator 3, ELG1 repair inh 4.1µM*, ELG1 Luc conf 4µM*, ELG1-Luc MMS 13µM*, ELG1 5FU viab inconclusive, ELG1 MMS cell 28µM* and ELG1 unstim viab 25µM*.
Cc1ccc(-c2csc3ncnc(N4CCN(C(=O)c5ccccc5)CC4)c23)cc1 was read as Nrf2 activator 5%, BRCA1 expr up -61%, IL2 activator 0, ELG1 repair inh 18µM*, ELG1 FLuc counter inconclusive, ELG1 Luc conf 16µM*, ELG1-Luc MMS 25µM*, ELG1 5FU viab inconclusive, ELG1 MMS cell inconclusive, ELG1 unstim viab inconclusive and FLuc biochem 1%.
CCOc1ccc(-c2cc(C(=O)NCCc3ccccc3)c3c(-c4ccc(C)cc4)[nH]nc3n2)cc1 was read as Nrf2 activator 1% and BRCA1 expr up 0%.
